# Measurements published in PubChem BioAssay AID743279 (National Center for Advancing Translational Sciences (NCATS), 2014).
# The campaign covered roughly 360,000 compounds. About 17,000 (4.7%) were called active. Inconclusive results (about 5%) are left out. Many of the other results were omitted from the sample, so actives are more common in it than they were. A number with no mark means an inactive call. Rule as the data show it: active = activity change below about -50%; inconclusive = mostly about -30% to -49%; inactive = weaker than that.
# Assay: qHTS for Inhibitors of Inflammasome Signaling: IL-1-beta AlphaLISA Primary Screen
# Conditions: THP-1 LPS/ATP IL-1B secretion, 16 h; at 57.5 µM, hits give low values
# From the text: Inflammasomes are a set of intracellular multi-protein complexes that enable autocatalytic activation of inflammatory caspases and drive the innate immune response to counter harmful agents. […] A qHTS assay, based on AlphaLISA technology, was developed to screen the Molecular Libraries Small Molecule Repository (MLSMR) to look for novel inflammasome inhibitors. The assay detects IL-1B using AlphaLISA anti-IL-1B acceptor and donor beads. A decreased emission signal, indicating reduced IL-1B secretion, is the desired outcome for this assay. NIH Chemical Genomics Center [NCGC] NIH Molecular Libraries Probe Centers Network [MLPCN] MLPCN Grant: MH095513 Assay Provider: Shyam Biswal Ph.D., Johns Hopkins University Immunity. 2012 Jul 27;37(1):85-95. PMID: 22819042 [2] Curr Pharm Des. 2012;18(16):2320-8. PMID: 22390695
# Three microliters containing 3000 THP-1 cells were dispensed into the wells of solid, white, tissue culture treated Greiner 1,536-well plates. Library compounds and positive control, Glyburide, were pin-transferred (23 nL) by a Kalypsys pin-tool equipped with a 1,536-pin array, resulting in final compound concentration ranges of 2.5 nM to 57.5 uM. After 1 hr of cell culture incubation (37 °C, 5% CO2), 1 microL of 1 microg/mL lipopolysaccharide (250 ng/mL, final) and 5 mM ATP (1.25 mM, final) were added to stimulate the cells. After 16 hr of cell culture incubation with the compounds, 1.5 uL of anti-IL-1B acceptor beads (6 ug/mL, final) and biotinylated antibody (0.6 nM, final) were added to the plate, followed by a 1 hr incubation at ambient temperature. To detect the secreted IL-1B, 1.5 uL of AlphaLISA SA-Donor beads (24 ug/mL, final) were added, followed by 30 min of incubation in the dark at ambient temperature. The AlphaLISA signal was read by a PerkinElmer EnVision plate reader with an ultrasensitive luminescence detector and 1536 Plate HTS AlphaScreen aperture (excitation of 680nm and emission of 615nm).
# % is scaled to controls: 0 for no effect and ±100 for the full control effect.
row,SMILES,activity change
1,CO[C@@H]1CN(C)C(=O)c2cc(NC(=O)C3CC3)ccc2OC[C@H](C)N(C(=O)CN2CCOCC2)C[C@@H]1C,11%
2,CC1(c2cccc([N+](=O)[O-])c2)CC(C)(C)N(C(=O)c2ccccc2)c2ccccc21 (stereo not drawn),-2.13%
3,Cc1cc(C)c2c(n1)nn1c(-n3ccnc3)cc(C)nc21,-75.6% (active)
4,CCN(CCCNC(=O)CSc1cc(=O)n(C)c2cc(Cl)ccc12)Cc1ccccc1,-66.3% (active)
5,C[C@]12CCC(=O)C=C1C=CC1C2CC[C@@]2(C)C1CC[C@@]21CCC(=O)O1 (stereo partly drawn),-21.4%
6,CC1CCCCC1NC(=O)CO/N=C/c1ccc(OC(F)F)cc1 (stereo not drawn),-0.145%
7,O=C(Nc1ccccc1C(=O)N1CCOCC1)c1ccc(Cl)cc1,12.7%
8,CCc1nc(C)ccc1OCC(=O)N(CC)CC,6.9%
9,CCOC(=O)c1c(NC(=O)COC(=O)c2ccc(S(=O)(=O)C(F)F)cc2)sc(C(=O)N(C)C)c1C,-22%
10,CC(=O)OCC(=O)C1(O)CCC2C3CC(C)C4=CC(=O)CCC4(C)C3C(O)CC21C (stereo not drawn),-59.6% (active)
11,Cc1cc(NC(=O)CCN2CCN(Cc3ccccc3)CC2)ccc1Br,-54% (active)
12,CSc1cccc(NC(=S)N(C(C)C)C(C)c2ccccn2)c1 (stereo not drawn),-98.3% (active)
13,COc1ccc(NC2CC(=O)N(C)C2=O)cc1 (stereo not drawn),19.6%
14,CCOC(=O)Nc1ccc2c(c1)N(C(=O)CCN1CCN(CCO)CC1)c1ccccc1CC2,-7.2%
15,NS(=O)(=O)c1ccc(CNC(=O)c2cc(S(=O)(=O)N3CCOCC3)ccc2N2CCCC2)cc1,-15.8%
16,Cc1ccc(CN2CC(C(=O)N3CCN(S(=O)(=O)c4ccccc4)CC3)CC2=O)cc1 (stereo not drawn),-19.1%
17,CC(=O)NCc1ccc(-c2csc(NC(=O)CCCc3nc4ccccc4c(=O)[nH]3)n2)cc1,-3.36%
18,O=C1C[C@@H]2c3c(cccc3CN1Cc1ccccc1)C[C@@H](O)[C@H]2O,16.3%
19,CCCc1nc2ccccc2n1C(C)C(=O)NC(C)(C)C (stereo not drawn),29%
20,COc1ccc(NC(=O)/C(N=Nc2cccc(S(=O)(=O)Nc3ccc(SC(F)F)cc3)c2)=C(\C)O)cc1,2.19%
21,COc1cc(OC)cc(-c2nc3ccccc3c(=O)n2NC(=O)c2cccnc2Cl)c1,-0.823%
22,COc1ccc(-c2cc3c(c4c2ccn4C)C2CCC3C2)cn1 (stereo not drawn),0%
23,COc1ccc(CCNC(=O)CN(c2ccccc2)S(=O)(=O)c2ccccc2)cc1,15.3%
24,CCn1nc(C)c(/C=N/NC(=O)Cc2ccc(Cl)cc2)c1C,14.8%
25,CN(Cc1ccc(C(F)(F)F)cc1)C(=O)[C@H]1O[C@@H](n2cnc3c(N)ncnc32)[C@H](O)[C@@H]1O,-14.1%
26,O=S1(=O)CCN(C2CCCCCCCCCCC2)CC1,26.7%
27,COc1cc2c(=O)n(C)c3ccccc3c2cc1OC,-24.4%

row,SMILES,activity change
1,CCOC(=O)c1c(C)[nH]c2c1-c1ccccc1C(=O)C2=O,-53.9% (active)
2,O=C(CCCN1C(=O)C(c2ccccc2)Oc2cccnc21)Nc1ccccc1Br (stereo not drawn),-9.67%
3,Cc1ccc(-c2nc(CSCC(=O)NC3CCN(Cc4ccccc4)CC3)c(C)o2)cc1,-64.8% (active)
4,OCC1OC(n2cnc3c(N4CCCC4)ncnc32)C(O)C1O (stereo not drawn),86.8%
5,Cc1ccc(Nc2nc(CSc3nnc(-c4ccncc4)n3-c3ccccc3C)cs2)cc1,-74.1% (active)
6,O=C(Nc1ccc(F)cc1)C(CCc1ccccc1)N1CCN(CC(=O)N2CCCC2)CC1 (stereo not drawn),-1.84%
7,O=C(NCc1ccc(Cl)c(Cl)c1)c1cccnc1,3.6%
8,O=C(c1c(F)cccc1Cl)N1CCN(c2ccccn2)CC1,-9.43%
9,OC(CNCCc1ccc(Cl)cc1Cl)COc1ccccc1 (stereo not drawn),-91.8% (active)
10,O=C(N/N=C/c1ccc(Cl)cc1)c1nc2ccc([N+](=O)[O-])cc2c(=O)[nH]1,7.76%
11,CC1CCCCC12NC(=O)N(CC(=O)OCC(=O)NCc1ccc(F)cc1)C2=O (stereo not drawn),28%
12,Nc1ncnc2c1ncn2[C@@H]1O[C@H](C(=O)N2CCCN(Cc3ccccc3F)CC2)[C@@H](O)[C@H]1O,2.81%
13,N#Cc1ccc(OCc2nnc(-c3ccc([N+](=O)[O-])cc3)o2)cc1,-1.57%
14,Nc1nnc(SCCN2C(=O)c3ccccc3S2(=O)=O)s1,10.6%
15,C[C@H]1COc2cc(N3CCSCC3)ccc2S(=O)(=O)N1,26.2%
16,COCCNC(=S)N1CCN(C)CC1,26.6%
17,Cc1nc2ccccc2nc1CC(O)(c1ccccc1)c1ccccc1,3.22%
18,CC(=O)c1c(N2CCOCC2)nc(=S)n(Cc2ccccc2)c1C,30.6%
19,COc1ccc(NC(=O)C(Br)C(C)C)cc1 (stereo not drawn),-18.5%
20,CC(=O)OCC1(O)CC23CCC4c5ccoc5CCC4(C)C2CCC1C3 (stereo not drawn),-29.5%
21,CNc1cncc(-c2ccc(NS(C)(=O)=O)cc2)n1,6.32%
22,CSc1ncnc2c1ncn2CCCNCc1cccs1,19.3%
23,CC(C)(C)OC(=O)NNc1c2ccccc2nc2ccccc12,-75.9% (active)
24,CC(C)(C(=O)N1CCC1(C)C(=O)NS(=O)(=O)c1ccc(Br)cc1)c1ccccc1 (stereo not drawn),17%
25,Cc1ccc(S(=O)(=O)N2CCN(C(=O)CSc3cc(C)ccc3C)CC2)c(C)c1,-51.4% (active)
26,O=C(C1CCCO1)N1CCN(C(=O)C23CC4CC(CC(C4)C2)C3)CC1 (stereo not drawn),9.67%
